Data on 22 sequences can be found in the supplement of paper PMC6555819.

For this experiment, the system named is PXR homodimer (NR concentration 270 nM). Briefly: PBM binding z-score (relative to random genomic background probes); higher = stronger binding; sequences stand for … in GC…GCGATTGACAGCGTAGAATGAAGG
The method, boiled down: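 Binding buffer was PBS pH 7.4 with 2% milk, 0.02% Triton X-100, 1 mM DTT, 0.2 mg/mL BSA and 0.4 mg/ml salmon testes DNA. In it, ligand-free nuclear receptor dimers were incubated 1 h on custom Agilent 4×180K protein-binding microarrays carrying double-stranded probes. Antibodies against each partner (one per run) detected binding, and z-scores were calculated against random background probes after regression normalization of scanned fluorescence.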
As to AAATGTAGGTTATCGGGTCATTCAGTTTGCGCAT, the PBM binding z-score is 7.01. Then TCTTGTAGATCAACAGGAGGTAAAGAAAGATCGA, with -0.784; and CCTTACGGGTCACGAGGTTATGGCACGACGAGCG, with 0.0957; and CCTCGGAGGACAGAAGATCAGAGCTGTCCGCTTT, with -0.786. Turning to TTACCAAGGCGAGCTGAGGTCGTTGATCCAACTC, the PBM binding z-score was 0.0318.

In the case of TCTAGTAGATCAGCAGGTTAAGAAAGCTGGCCAA, the PBM binding z-score was -0.699.

Regarding GCGACTGGGGCATCAGCAGGTTACGATAACTTAA, the PBM binding z-score is -0.369.

Take CGAACTAGGTCATCCAGGACAGTAAATACATTGA: the PBM binding z-score stood at 1.3. Then ACTATTAGTTGAGACGAAGGCAACCGATAGGTTG, with -0.243; and TCGAGTTGGTTAGTCGGGGCATTCAGCCAACATA, with 0.163.

TAGCCTAGGTCATTCAGGGGCCTGTATAGAAAGC: the PBM binding z-score is -0.488. TAGCCAAGGTCATGGGCCAGTATACCACGCGAAC had a PBM binding z-score of 0.572. Then TCTAGTTGGGCACGGAGGTCACACACGACGGGTA, with 0.835. Then ATCTCTAGGTAAAGTACAGTGAAAGATCGATAGA, with 0.479; and GTACCAAGATGAATAGGTCGTTGATGAGTAGGCG, with 0.0588. Then CGAACTAGGTCCGAACAGGACAGTGAAGGATGAT, with -0.581. The sequence CTCGAAAGGTCGTTCTCAGGTGAGTATACCAAAC showed a PBM binding z-score of 0.471. CAAACTAAGTCAAGGTCAAAGTCGGTTTGTGCCA gave a PBM binding z-score of 2.29. Then GTTGCTAGGTCAGGTTGGTCAGCTAACGGGTACG, with 0.178; and CCAACGAGGGCATGAGTTGATAGCAAATGCCGAT, with -0.173; and TCTTGTAGATCGGCAGGTTAAGAAAGCTGGCCAA, with -0.293. For the sequence TCGAGTAGGTTAGGGGCATTCAAAATGGCGTCGA, the PBM binding z-score turned out to be 0.65.
